# Test results published in the supplement of paper PMC13094657.
# ± gives the standard deviation of the averaged measurements.
# Columns and labels:
# MDA-MB-231 [1] = assay: cell viability relative to vehicle unstimulated control (fraction); higher = more viable cells; details: pre-treatment time: 18 h then 24 h IFNg/TNF
# MDA-MB-231 [2] = assay: kynurenine production, fold change vs DMSO IFNg/TNF control; higher = more kynurenine produced (less inhibition); details: pre-treatment time: 18 h then 24 h IFNg/TNF
# Method in brief: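 MDA-MB-231 cells (7 × 10^4/well, 96-well plates, seeded 24 h earlier) were pre-treated 18 h with each natural product in 0.1% DMSO, then stimulated 24 h with IFNγ (1 U/ml) and TNF (6.25 ng/ml) at 37°C. Supernatant kynurenine was read at 492 nm after trichloroacetic acid and p-dimethylaminobenzaldehyde treatment, against 0–100 μM standards. Kynurenine production is the fold change over cytokine-stimulated vehicle wells on the same plate, averaged over duplicate plates in the first screening round.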
# 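For cell viability relative to vehicle unstimulated control in this document: viability of the cells left after supernatant collection, read with Deep Blue dye added for 4 h, as absorbance at 570 nm minus 600 nm.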
Compound,cell viability (MDA-MB-231 [1]),kynurenine production (MDA-MB-231 [2])
CC(C)=C[C@H]1C[C@](C)(O)[C@H]2[C@H]3CC[C@@H]4[C@@]5(C)CC[C@H](O[C@@H]6O[C@H](CO)[C@@H](O)[C@H](O[C@@H]7O[C@H](CO)[C@@H](O)[C@H](O)[C@H]7O)[C@H]6O[C@@H]6O[C@@H](CO)[C@H](O)[C@H]6O)C(C)(C)[C@@H]5CC[C@@]4(C)[C@@]34CO[C@@]2(C4)O1 [Bacoside A3] (compound dose: 10 uM),0.944 ± 0.034,0.672 ± 0.11
C/C1=C\CC/C(C)=C/C2C(CC/C(C)=C/CC1)C2(C)C (stereo not given) [Casbene] (compound dose: 10 uM),1.11 ± 0.042,0.871 ± 0.056
COC(=O)C1=CO[C@@H](O[C@@H]2O[C@H](CO)[C@@H](O)[C@H](O)[C@H]2O)[C@@H]2[C@@H](C)[C@@H](O)C[C@H]12 [Loganin] (compound dose: 10 uM),1.05 ± 0.041,1.02 ± 0.18
C=C(C(=O)O)[C@@H]1CC[C@@H](C)[C@@H]2CCC(C)=C[C@@H]21 [Artemisic acid] (compound dose: 10 uM),0.828 ± 0.3,0.594 ± 0.14
C=C1C[C@@]23CC[C@H]4[C@@](C)(CCC[C@@]4(C)C(=O)O[C@@H]4O[C@H](CO)[C@@H](O)[C@H](O)[C@H]4O[C@@H]4O[C@H](CO)[C@@H](O)[C@H](O)[C@H]4O)[C@@H]2CC[C@]1(O[C@@H]1O[C@H](CO)[C@@H](O)[C@H](O[C@@H]2O[C@H](CO)[C@@H](O)[C@H](O)[C@H]2O)[C@H]1O[C@@H]1O[C@H](CO)[C@@H](O)[C@H](O)[C@H]1O)C3 [Rebaudioside D] (compound dose: 10 uM),0.931 ± 0.038,0.9927 ± 0.0066
